{"source": "the supplement of paper PMC11417369", "note": "± gives the standard deviation of the averaged measurements. The full ranking holds about 25,000 sequences; the median of “ln(normalized median fluorescence intensity)” is about 7.9, and the highest 2% start at about 11. Only a selection was taken, and the highest values are over-represented in it overall."}
{"tested_on": "PfAP2-I AP2 domain 3 (GST-tagged)", "experiment": "gcPBM binding intensity (ln(normalized median fluorescence intensity)); higher = stronger DNA binding", "procedure,_shortened": "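Binding intensity is defined as the maximum Masliner-normalised natural-log median intensity across replicate spots for either probe orientation. It was measured on an Agilent 4 × 180k array of primer-extended double-stranded 36-bp intergenic genomic probes and negative controls, to which GST-tagged P. falciparum DNA-binding domains made in E. coli were applied for 1 h in 1× PBS with 1% milk, 0.2 mg/ml BSA, 0.5% salmon testes DNA and 0.03% Triton X-100. Detection was by Alexa488 anti-GST antibody and scanning at 488 nm.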"}
{"sequence": "AAATGAAATAAAATCATATATTTATAATTATTATAA [TGCATGCA_negctrl_site612]", "gcPBM binding intensity (ln)": "7.27 ± 0.41"}
{"sequence": "TTTTTTTTTCTTCTTTTCAAATTTAAGAAATTATAA [CACACA_negctrl_site18]", "gcPBM binding intensity (ln)": "7.55 ± 0.57"}
{"sequence": "AAAAAAAAAATTTTCGTGCACATAAGAAAATTTAAA [GTGCAC_site9788]", "gcPBM binding intensity (ln)": "10.3 ± 0.16"}
{"sequence": "TCTATTAATTAATATACACACATTATATATATATAT [CACACA_site8815]", "gcPBM binding intensity (ln)": "9.375 ± 0.049"}
{"sequence": "AAAATAAATAAAAAAAGTACATATATAATTTATAAA [XGTACX_site2411]", "gcPBM binding intensity (ln)": "7.75 ± 0.39"}
{"sequence": "ATGGATTATACGTGCACACATATATACAAATAAATA [CACACA_site640]", "gcPBM binding intensity (ln)": "11.19 ± 0.035"}
{"sequence": "TTTCTTCGAAATAGAACACTTGTGCAAAATAAGCAA [XGTACX_negctrl_site361]", "gcPBM binding intensity (ln)": "9.9 ± 0.23"}
{"sequence": "TTATATGCACTTTTTGCACACGTATGAATAACAAAA [CACACA_site1811]", "gcPBM binding intensity (ln)": "10.8 ± 0.86"}
{"sequence": "TATATATATATAATTGTGCACATAATTTTAAACCAA", "gcPBM binding intensity (ln)": "11.1 ± 0.13"}
{"sequence": "TGTTTTTTTATTTTCACACATAATCCAATTATACAT [CACACA_site6070]", "gcPBM binding intensity (ln)": "8.22 ± 0.55"}
{"sequence": "AAAAAAGACCATGTTAGTACATAAGATTTTTTTCAT [XGTACX_site4298]", "gcPBM binding intensity (ln)": "7.53 ± 0.57"}
{"sequence": "TTTTTTTTTTTTTTTGCACACTTAAATTTGGTGGGG [CACACA_site2344]", "gcPBM binding intensity (ln)": "9.89 ± 0.19"}
{"sequence": "TACAGAAATTTATATATATATATATATATATATATA [XGTACX_negctrl_site209]", "gcPBM binding intensity (ln)": "9.39 ± 0.54"}
{"sequence": "TATTAATAATTAAGTTGTACATTAATTAATATACTG [XGTACX_site6994]", "gcPBM binding intensity (ln)": "7.46 ± 0.41"}
{"sequence": "TTTCACTACACAAATACACACAAAAATATATGTGCA [CACACA_site2632]", "gcPBM binding intensity (ln)": "7.91 ± 0.54"}
{"sequence": "TTAGCAACTATTACTACACACATTTTTATATAACTT [CACACA_site6762]", "gcPBM binding intensity (ln)": "7.84 ± 0.59"}
{"sequence": "AGATTATATAAAAAAGTGCATATTTTCATTTTTTTT [GTGCAC_site9448]", "gcPBM binding intensity (ln)": "9.07 ± 0.13"}
{"sequence": "ATTTATAAAATTAATGCACACATCAGCATTTATAAA [CACACA_site1025]", "gcPBM binding intensity (ln)": "11.3 ± 0.79"}
{"sequence": "GGTTTGAATTTTTAAGTGCATATAACATAAATGAAA", "gcPBM binding intensity (ln)": "9.86 ± 0.23"}
{"sequence": "ATATTTCTGTCAAGCACACATAATATTAAAATATGT [CACACA_site4330]", "gcPBM binding intensity (ln)": "7.91 ± 0.49"}
{"sequence": "AATTATATAAGCCACGCATGTGTGCATAAAAATACA [TGCATGCA_site114]", "gcPBM binding intensity (ln)": "11.1 ± 0.34"}
{"sequence": "TATCATTTTTTTAAAACACACATAATAATATAAATA [CACACA_site2845]", "gcPBM binding intensity (ln)": "7.82 ± 0.31"}
{"sequence": "TTTTATATCTACCTTTGTACATATTTATTTTTTTTA [XGTACX_site7872]", "gcPBM binding intensity (ln)": "8.01 ± 0.74"}
{"sequence": "AAATTAAAGATAAAAGTGCAAAATTATAAATTTATT", "gcPBM binding intensity (ln)": "9.64 ± 0.071"}
{"sequence": "TATATATTCATGTGTACACACAAAAAAAAATAAAGT [CACACA_site2207]", "gcPBM binding intensity (ln)": "8.41 ± 0.65"}
{"sequence": "TTCCTGTTAATTACAACACACAATTCTTATTTTATG [CACACA_site6507]", "gcPBM binding intensity (ln)": "7.98 ± 0.52"}
{"sequence": "TCTTATTTAAAAATAGCACACATTATATATATATAT [CACACA_site8916]", "gcPBM binding intensity (ln)": "9.44 ± 0.26"}
{"sequence": "ATATATATATATAAAGTGCAAAAATGAAAGTAAGAC [GTGCAC_site9850]", "gcPBM binding intensity (ln)": "10.4 ± 0.21"}
{"sequence": "CATTTATATAAAGAATGTACACACAGAAATGCACAC [XGTACX_site4718]", "gcPBM binding intensity (ln)": "10.2 ± 0.2"}
{"sequence": "TTACAAGTAAAAGGTACACACATTATATATACAAAT [CACACA_site8290]", "gcPBM binding intensity (ln)": "7.97 ± 0.55"}
{"sequence": "TTAATTATGGACAGGGTGCACATGAATAATAATACC", "gcPBM binding intensity (ln)": "11 ± 0.18"}
{"sequence": "TAAATTATATTATGCACACTTAAAAATATATTTAAC [CACACA_site3512]", "gcPBM binding intensity (ln)": "10.4 ± 0.49"}
{"sequence": "TATTTTATAATAGGCACACATATAAAAATATATATA [CACACA_site4127]", "gcPBM binding intensity (ln)": "7.96 ± 0.52"}
{"sequence": "TATAATAGTTCATAGGTGCAATATAATAAATTTATA [GTGCAC_site9573]", "gcPBM binding intensity (ln)": "11.2 ± 0.47"}
{"sequence": "GCCCCCAAATTATGTGTGCACTTTATATTCCTGAGA [GTGCAC_site9474]", "gcPBM binding intensity (ln)": "10.4 ± 0.23"}
{"sequence": "GCTGAAAGGATAAAGGTGCATATTTTTTAAAAAATT [GTGCAC_site9487]", "gcPBM binding intensity (ln)": "10.4 ± 0.28"}
{"sequence": "TCTATAAAGTTCCATACATGCGCCATCATTTATATT [TGCATGCA_site195]", "gcPBM binding intensity (ln)": "7.97 ± 0.79"}
{"sequence": "ATAATATTTTAATGCACACACACAAAAAAAAAAAAA [CACACA_site2891]", "gcPBM binding intensity (ln)": "11.2 ± 0.61"}
{"sequence": "AAAAATAGGAACCAATATCCAACGTGACTTTATAAT [CACACA_negctrl_site1011]", "gcPBM binding intensity (ln)": "7.68 ± 0.81"}
{"sequence": "AAAAATAAAATATATACATGCATATACATATTATAT [TGCATGCA_site668]", "gcPBM binding intensity (ln)": "7.87 ± 0.45"}
{"sequence": "AAAGAAAATAACAAAATTTTGAAAACATCACATTCG [CACACA_negctrl_site89]", "gcPBM binding intensity (ln)": "7.63 ± 0.69"}
{"sequence": "AAAATTTAATATAATGCACACATAAAACAAAAACAA [CACACA_site8071]", "gcPBM binding intensity (ln)": "10.9 ± 0.64"}
{"sequence": "TTAATGCACTTTATTACACACACTAGTTCATTACCT [CACACA_site2294]", "gcPBM binding intensity (ln)": "11.5 ± 0.95"}
{"sequence": "ATTATTTAAATGGATGCACACATGCATTAAATAAAA [CACACA_site5831]", "gcPBM binding intensity (ln)": "8.99 ± 0.82"}
{"sequence": "CATATATATATATGAACACACAAAAAGAATATTTCC [CACACA_site1493]", "gcPBM binding intensity (ln)": "7.62 ± 0.63"}
